Compound activity from PubChem BioAssay.
CYP2C9 act = human CYP2C9 activators, primary screen, biochemical, luminescence. activation factor at 5 µM. Cytochrome P450 2C9 (Homo sapiens), P11712. actives 1.4% (n = 96,000). recombinant CYP2C9, luciferin-H conversion; stronger effect = higher value; factor 1 = untreated enzyme, 0 = blocked;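 active means activation factor of 2 or more for CYP2C9 at a 5 µM dose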;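 further: 0 = sulfaphenazole-blocked wells and 1 = vehicle-only wells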
Cav3 T inh = Cav3.2 calcium influx blockers – cell-based, Fluo-4 calcium fluorescence, FDSS, MLSMR library, primary screen; Voltage-dependent T-type calcium channel subunit alpha-1H (Homo sapiens), O95180; Cav3.2-expressing cells; stronger effect = lower value; B-score at 10 µM; AID 449739, 2010; actives 4% (n = 100,000);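 active means single-dose well whose peak fluorescence ratio is a statistical outlier from its plate by either plate-standardised score or position-corrected B-score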
CYP2C19 activ = human CYP2C19 activators, primary screen, biochemical, luminescence; Cytochrome P450 2C19 (Homo sapiens), P33261; recombinant CYP2C19, luciferin-H EGE luminescence; stronger effect = higher value; 0 = fully inhibited enzyme, 1 = untreated enzyme; activation factor at 5 µM; 96,000 tested, under 10 active;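 active means activation factor of at least 2 at 5 µM in the primary screen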;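 further: 0 = wells with 2.5 mM tranylcypromine and 1 = vehicle-only wells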
Target sequence (P33261 whole entry, looked up): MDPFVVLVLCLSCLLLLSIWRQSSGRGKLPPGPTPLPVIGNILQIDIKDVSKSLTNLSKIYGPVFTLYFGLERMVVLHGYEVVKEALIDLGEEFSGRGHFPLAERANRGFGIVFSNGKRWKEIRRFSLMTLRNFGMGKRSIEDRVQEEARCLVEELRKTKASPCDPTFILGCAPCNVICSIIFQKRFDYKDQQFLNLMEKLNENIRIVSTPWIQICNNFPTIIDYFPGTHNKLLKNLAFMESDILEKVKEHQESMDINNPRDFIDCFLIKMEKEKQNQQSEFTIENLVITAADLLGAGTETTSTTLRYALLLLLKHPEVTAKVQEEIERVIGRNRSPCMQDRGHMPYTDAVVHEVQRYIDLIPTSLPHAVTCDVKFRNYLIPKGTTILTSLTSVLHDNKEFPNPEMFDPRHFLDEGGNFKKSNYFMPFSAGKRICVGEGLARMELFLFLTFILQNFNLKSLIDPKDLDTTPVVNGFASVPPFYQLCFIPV
CYP2C9 inh = blockers of cytochrome P450 2C9 activity – biochemical, luminescence, ADME assay, primary screen | P11712 | CYP2C9 Supersomes, luciferin-H conversion | inhibition, % at 5 µM | actives 20% (n = 96,000);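 active means blocking of liver enzyme CYP2C9 beyond about 50% at 5 µM, limit read from the data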
CYP2C19 inh = blockers of cytochrome P450 2C19 activity – biochemical, luminescence, ADME assay, primary screen | P33261 | CYP2C19 Supersomes, luciferin-H EGE luminescence, 30 min | inhibition, % at 5 µM | actives 21% (n = 96,000) | AID 778, 2007;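 active means CYP2C19 inhibition above a set limit at 5 µM in the primary screen, cut at about 50% in these data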;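 further: plate controls were negative control wells for no effect and 2.5 mM tranylcypromine positive control for full effect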
Active calls of the source: *; nt = not tested or not shown. Shown are actives, neighbours in structure and some others; about 27% of the full set was active somewhere.

SMILES	CYP2C9 act	Cav3 T inh	CYP2C19 activ	CYP2C9 inh	CYP2C19 inh
CSc1nc2ccccc2n1CC(=O)Nc1c(C)cccc1C	nt	-0.44	nt	nt	nt
Cc1cccc(NC(=O)C2CCCC2)c1	nt	0.37	nt	nt	nt
Cn1c(=O)oc2cc(S(=O)(=O)NCCC(=O)NCCc3ccccc3)ccc21	1.1	0.08	0.3	-12	72*
CN(C(=O)COc1ccccc1)c1nnc(C23CC4CC(CC(C4)C2)C3)s1	nt	0.34	nt	nt	nt
CC(CCN(C)C)OC(=O)c1ccc(C(C)c2ccccc2)o1 (stereo unspecified)	0.9	0.17	0.4	10	61*
COc1ccc(CCNC(=O)CCN2C(=O)COc3ccc(C)cc32)cc1OC	0.8	0.18	0.7	20	31
COc1cc(C(=O)N(Cc2cccnc2)Cc2cc3cc4c(cc3[nH]c2=O)OCCO4)cc(OC)c1OC	0.6	1.6	1	44	1
COc1ccc(OC)c(NS(=O)(=O)c2ccc(NC(=O)C3COc4ccccc4O3)cc2)c1 (stereo unspecified)	0.9	nt	0.4	11	57*
CC(C)(C)CC(=O)Nc1ccc(Nc2ccccc2)cc1	0.6	-3.2	0.9	39	13
OCCN(CCO)CC(O)Cn1c2ccccc2c2ccccc21 (stereo unspecified)	1	0.74	1	-3	-2
CC(O)[C@@H](C(=O)N1CCNCC1)n1cc(CCCCN)nn1 (stereo partly specified)	nt	0.064	nt	nt	nt
CCOc1ccc(N=c2scc(-c3ccc(OC)cc3)n2CCO)cc1	nt	0.0064	nt	nt	nt
O=c1nc(NCc2ccccc2Cl)cn[nH]1	1.1	0.4	1	-12	-3
CCS(=O)(=O)NCc1csc(-c2ccccc2)n1	1	0.83	0.3	0	70*
O=C(Nc1ccc2c(c1)OCO2)c1ccc(COc2ccc3c(c2)CCC3)o1	0.6	-1.9	0.6	40	38
COc1ccc(/C=N\NC(=O)/C(=C\Nc2nccc(C)n2)NC(=O)c2ccccc2)cc1	0.2	-1.3	0.7	76*	32
COC(=O)c1cc2ccc(OC)c(OC)c2c(=O)s1	0.7	1.5	0.4	27	57*
O=C1/C(=C/c2ccccc2)NC(=S)N1C(c1ccccc1)c1ccccc1	0.4	-0.27	0.9	60*	15
COc1ccc(-c2nc(CS(=O)(=O)CC(=O)Nc3ccc(Cl)cc3)c(C)o2)cc1	0.7	-5.3*	0.5	26	48
Oc1ccc(Cl)cc1C(C#Cc1ccccc1)N1CCOCC1 (stereo unspecified)	0.5	-0.43	0.6	49	37
CSCCC(NS(=O)(=O)c1ccc(Cl)cc1)C(=O)OCC(=O)NC1CC1 (stereo unspecified)	1	-0.23	0.8	4	18
CS(=O)CCC(NS(=O)(=O)c1ccccc1)C(=O)O (stereo unspecified)	0.9	0.15	1.2	5	-17
Cc1onc(-c2ccccc2)c1C(=O)Nc1ccc(S(=O)(=O)NC2=NCCCCC2)cc1	0.9	-0.26	1	12	1
O=S(=O)(NC1=NCCC1)c1cccs1	1.1	0.037	0.9	-7	8
Cc1cc(OCCCC(=O)N2CCCCC2)cc(C)c1Cl	1	-3.7	0.1	-2	93*
SMILES	CYP2C9 act	Cav3 T inh	CYP2C19 activ	CYP2C9 inh	CYP2C19 inh
CCOC(=O)c1cccc(N2C(=O)c3ccccc3S2(=O)=O)c1	0.3	nt	0.4	68*	56*
CCCC[n+]1ccn(-c2nc3ccccc3nc2[N-]S(=O)(=O)c2ccccc2)c1	1	0.47	1	1	-2
Cc1nn(-c2ccccc2)c(C)c1C(=O)OCC(=O)Nc1ccc2c(c1)OCO2	0.1	-1.1	0	89*	95*
C=C1CCN([C@@H](Cc2ccccc2)C(=O)NCCC(C)C)S(=O)(=O)c2ccccc21	nt	-1.5	nt	nt	nt
CN1CCN(c2cc(=O)n(Cc3ccc(F)cc3)c(=O)[nH]2)CC1	1.1	1.6	1	-7	-1
C=CCOC(=O)C1=C[C@H](c2coc3ccccc3c2=O)C[C@H](OCCCCO)O1	nt	1.2	nt	nt	nt
COC(=O)c1[nH]c2cccc(OC)c2c1NC(=O)CN1CC2(C)CC1CC(C)(C)C2 (stereo unspecified)	1	-1.2	1	-1	2
COC(=O)C1CCCN1C(=O)C1CCCN1C(=O)CNC(=O)OCc1ccccc1 (stereo unspecified)	1	-1.3	1.1	3	-6
CSc1nc(N)nc(SCC(=O)CC(=O)OC(C)C)c1C#N	0.6	-0.098	0.9	43	12
CCC(C)OC(=O)C1=C(C)O[C@]23OC(N)=C(C#N)[C@]12C(=O)c1ccccc13 (stereo partly specified)	nt	-2.9	nt	nt	nt
Cc1nn(Cc2cccc(C(=O)NC(C)c3ccc(C(C)(C)C)cc3)c2)c(C)c1[N+](=O)[O-] (stereo unspecified)	0.1	-1.8	0.2	87*	78*
O=C(COc1ccc(-n2cnnn2)cc1)NC(=O)NCc1ccccc1	0.8	0.57	0.8	16	17
CCn1c(SCC(=O)c2ccc(Cl)cc2)nnc1C(C)C	1.2	0.44	0.2	-16	77*
CCn1c(CNc2ccccc2Cl)nnc1SCC(=O)OC1CCCCC1	0.6	-4.5*	0.3	45	70*
Nc1nc(SCC(=O)NCC2CCCO2)[nH]c(=O)c1NC(=O)c1ccco1 (stereo unspecified)	nt	0.21	nt	nt	nt
CN(C)c1ccc(/C=C(\C#N)C(=O)Nc2nc3c(s2)CCN(Cc2ccccc2)C3)cc1	0.8	-4*	0.5	20	46
Cc1noc(C)c1COC(=O)CCc1nc2ccccc2c(=O)[nH]1	0.4	-0.55	0.6	59*	41
Cc1ccc(C)c(N2CC(=O)N(c3cc(C)ccc3C)CC2=O)c1	1.1	0.74	1.1	-14	-11
CC(=O)c1cc2c(cc1NS(=O)(=O)c1ccccc1)OCO2	2.8*	0.12	0.1	-177	88*
CCO[C@H]1OC(C(N)=O)=C[C@@H](c2ccccc2)[C@@H]1CCCO	nt	0.43	nt	nt	nt
O=C(O)c1cc(-c2ccccc2)nn1CC1CC(c2cccc([N+](=O)[O-])c2)=NO1 (stereo unspecified)	nt	1.1	nt	nt	nt
COC(C[C@@H](O)C[C@@H](O)COCc1ccccc1)OC	nt	-0.00076	nt	nt	nt
Cc1cc2oc(=O)cc(CN3CCc4ccccc43)c2cc1Cl	0.4	-5.3*	0.2	61*	79*
O=C(NNC(=O)c1ccco1)c1cccc([N+](=O)[O-])c1	0.9	0.15	1	6	0
